# Reference: article PMC5540273 (PLoS ONE, 2017)
# Where “and” joins values, the source holds several entries; their conditions need not be identical. Identical values can stand only once. Like-named read-outs stand apart in the source and are kept apart here.
# Tests used:
# MAP3K3 = conditions: concentration: 1 μM, replicates: in singlicate, n = 1
# MAP3K4 = conditions: concentration: 1 μM, replicates: in singlicate, n = 1
# MAP4K2 = conditions: concentration: 1 μM, replicates: in singlicate, n = 1
# MAP4K3 = conditions: concentration: 1 μM, replicates: in singlicate, n = 1
# MAP4K4 = conditions: concentration: 1 μM, replicates: in singlicate; n = 1
# MAP4K5 = conditions: concentration: 1 μM, replicates: in singlicate; n = 1
# MAPKAPK2 = conditions: concentration: 1 μM, replicates: in singlicate, n = 1
# MAPKAPK5 = conditions: concentration: 1 μM, replicates: in singlicate, n = 1
# MARK1 = conditions: concentration: 1 μM, replicates: in singlicate; n = 1
# MARK2 = conditions: concentration: 1 μM, replicates: in singlicate, n = 1
# MARK3 = conditions: concentration: 1 μM, replicates: in singlicate; n = 1
# MARK4 = conditions: concentration: 1 μM, replicates: in singlicate, n = 1
# MAST1 = conditions: concentration: 1 μM, replicates: in singlicate, n = 1
# MEK1 = system: T1, MEK1; conditions: concentration: 1 μM, replicates: in singlicate, n = 1
# T1 construct: gene MAP2K1
# MEK2 = system: T2, MEK2; conditions: concentration: 1 μM, replicates: in singlicate, n = 1
# T2 construct: gene MAP2K2
# MEK3 = system: T3, MEK3; conditions: concentration: 1 μM, replicates: in singlicate, n = 1
# T3 construct: gene MAP2K3
# MEK4 = system: T4, MEK4; conditions: concentration: 1 μM, replicates: in singlicate, n = 1
# T4 construct: gene MAP2K4
# MEK5 = system: T5, MEK5; conditions: concentration: 1 μM, replicates: in singlicate, n = 1
# T5 construct: gene MAP2K5
# MEK6 = system: T6, MEK6; conditions: concentration: 1 μM, replicates: in singlicate; n = 1
# T6 construct: gene MAP2K6
# MELK = conditions: concentration: 1 μM, replicates: in singlicate, n = 1
# 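Further: KINOMEscan kinase panel screen.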
smiles,measurement,setting,value
C[C@H]1CC[C@@H](C(=O)Nc2ccccc2)CN1c1cc(-c2ccc3c(N)n[nH]c3c2)nc(N)n1 [GSK2283293],%Inh,MAP3K3,34%
same,%Inh,MAP3K4,5%
same,%Inh,MAP4K2,0%
same,%Inh,MAP4K3,0%
same,%Inh,MAP4K4,7%
same,%Inh,MAP4K5,0%
same,%Inh,MAPKAPK2,22%
same,%Inh,MAPKAPK5,0%
same,%Inh,MARK1,0%
same,%Inh,MARK2,0%
same,%Inh,MARK3,0%
same,%Inh,MARK4,0%
same,%Inh,MAST1,0%
same,%Inh,MEK1,0%
same,%Inh,MEK2,0%
same,%Inh,MEK3,0%
same,%Inh,MEK4,3%
same,%Inh,MEK5,11%
same,%Inh,MEK6,0%
same,%Inh,MELK,0%
FC(F)(F)c1cc(Nc2nccc(-c3c(-c4ccc(Cl)cc4)nn4ncccc34)n2)ccc1Cl [GW829351],%Inh,MAP3K3,0%
same,%Inh,MAP3K4,0%
same,%Inh,MAP4K2,0%
same,%Inh,MAP4K3,0%
same,%Inh,MAP4K4,0%
same,%Inh,MAP4K5,0%
same,%Inh,MAPKAPK2,0%
same,%Inh,MAPKAPK5,0%
same,%Inh,MARK1,0%
same,%Inh,MARK2,0%
same,%Inh,MARK3,0%
same,%Inh,MARK4,17%
same,%Inh,MAST1,20%
same,%Inh,MEK1,6%
same,%Inh,MEK2,21%
same,%Inh,MEK3,0%
same,%Inh,MEK4,0%
same,%Inh,MEK5,1%
same,%Inh,MEK6,0%
same,%Inh,MELK,0%
Cn1ccc2ncnc(Nc3ccc(Oc4cccc(Cl)c4)c(Cl)c3)c21,%Inh,MAP3K3,15%
same,%Inh,MAP3K4,17%
same,%Inh,MAP4K2,14%
same,%Inh,MAP4K3,0%
same,%Inh,MAP4K4,1%
same,%Inh,MAP4K5,0%
same,%Inh,MAPKAPK2,0%
same,%Inh,MAPKAPK5,14%
same,%Inh,MARK1,0%
same,%Inh,MARK2,25%
same,%Inh,MARK3,0%
same,%Inh,MARK4,9%
same,%Inh,MAST1,0%
same,%Inh,MEK1,29%
same,%Inh,MEK2,31%
same,%Inh,MEK3,1%
same,%Inh,MEK4,17%
same,%Inh,MEK5,99.6%
same,%Inh,MEK6,27%
same,%Inh,MELK,0%
Nc1nccc2scc(-c3ccc4c(c3)CCN4C(=O)Cc3cc(F)ccc3F)c12 [GSK2587663],%Inh,MAP3K3,0%
same,%Inh,MAP3K4,10%
same,%Inh,MAP4K2,0%
same,%Inh,MAP4K3,3%
same,%Inh,MAP4K4,0%
same,%Inh,MAP4K5,9%
same,%Inh,MAPKAPK2,20%
same,%Inh,MAPKAPK5,0%
same,%Inh,MARK1,0%
same,%Inh,MARK2,0%
same,%Inh,MARK3,4%
same,%Inh,MARK4,0%
same,%Inh,MAST1,9%
same,%Inh,MEK1,0%
same,%Inh,MEK2,0%
same,%Inh,MEK3,0%
same,%Inh,MEK4,5%
same,%Inh,MEK5,67%
same,%Inh,MEK6,0%
same,%Inh,MELK,0%
COc1ccc(-c2nc3n(c2-c2ccncc2)CCC3)cc1 [SKF-104493],%Inh,MAP3K3; 1 µM,6% and 0%
same,%Inh,MAP3K4; 1 µM,28% and 3%
same,%Inh,MAP4K2; 1 µM,7% and 0%
same,%Inh,MAP4K3; 1 µM,0% and 8%
same,%Inh,MAP4K4,0%
same,%Inh,MAP4K5,0%
same,%Inh,MAPKAPK2; 1 µM,12% and 9%
same,%Inh,MAPKAPK5; 1 µM,13% and 10%
same,%Inh,MARK1,0%
same,%Inh,MARK2; 1 µM,0% and 11%
same,%Inh,MARK3,0%
same,%Inh,MARK4; 1 µM,17% and 0%
same,%Inh,MAST1; 1 µM,49% and 11%
same,%Inh,MEK1; 1 µM,0% and 12%
same,%Inh,MEK2; 1 µM,29% and 5%
same,%Inh,MEK3; 1 µM,1% and 0%
same,%Inh,MEK4; 1 µM,67% and 12%
same,%Inh,MEK5; 1 µM,24% and 0%
same,%Inh,MEK6,0%
same,%Inh,MELK; 1 µM,0% and 15%
COc1ccc(NC(=O)Nc2ccc(C)c(-c3ccc(C(=O)Nc4ccncc4)cc3)c2)cc1 [GSK1398475],%Inh,MAP3K3,0%
same,%Inh,MAP3K4,0%
same,%Inh,MAP4K2,0%
same,%Inh,MAP4K3,0%
same,%Inh,MAP4K4,0%
same,%Inh,MAP4K5,0%
same,%Inh,MAPKAPK2,6%
same,%Inh,MAPKAPK5,0%
same,%Inh,MARK1,0%
same,%Inh,MARK2,0%
same,%Inh,MARK3,0%
same,%Inh,MARK4,0%
same,%Inh,MAST1,0%
same,%Inh,MEK1,0%
same,%Inh,MEK2,0%
same,%Inh,MEK3,0%
same,%Inh,MEK4,18%
same,%Inh,MEK5,0%
same,%Inh,MEK6,0%
same,%Inh,MELK,6%
Cc1ccc(NC(=O)c2cccc(C#N)c2)cc1-c1ccc(C(=O)Nc2ccncc2)cc1 [GSK1398463],%Inh,MAP3K3,0%
same,%Inh,MAP3K4,35%
same,%Inh,MAP4K2,0%
same,%Inh,MAP4K3,11%
same,%Inh,MAP4K4,4%
same,%Inh,MAP4K5,0%
same,%Inh,MAPKAPK2,24%
same,%Inh,MAPKAPK5,0%
same,%Inh,MARK1,0%
same,%Inh,MARK2,0%
same,%Inh,MARK3,0%
same,%Inh,MARK4,0%
same,%Inh,MAST1,17%
same,%Inh,MEK1,0%
same,%Inh,MEK2,10%
same,%Inh,MEK3,0%
same,%Inh,MEK4,0%
same,%Inh,MEK5,4%
same,%Inh,MEK6,31%
same,%Inh,MELK,0%
c1ccc(-c2ccc3c(-c4ccnc(Nc5ccc6c(c5)OCCO6)n4)cnn3n2)cc1 [GW818941],%Inh,MAP3K3,0%
same,%Inh,MAP3K4,14%
same,%Inh,MAP4K2,6%
same,%Inh,MAP4K3,4%
same,%Inh,MAP4K4,23%
same,%Inh,MAP4K5,20%
same,%Inh,MAPKAPK2,5%
same,%Inh,MAPKAPK5,13%
same,%Inh,MARK1,0%
same,%Inh,MARK2,0%
same,%Inh,MARK3,0%
same,%Inh,MARK4,9%
same,%Inh,MAST1,8%
same,%Inh,MEK1,17%
same,%Inh,MEK2,3%
same,%Inh,MEK3,0%
same,%Inh,MEK4,9%
same,%Inh,MEK5,5%
same,%Inh,MEK6,0%
same,%Inh,MELK,0%
Clc1cc(Nc2ncnc3cc[nH]c23)ccc1OCc1ccccn1,%Inh,MAP3K3,27%
same,%Inh,MAP3K4,10%
same,%Inh,MAP4K2,0%
same,%Inh,MAP4K3,0%
same,%Inh,MAP4K4,4%
same,%Inh,MAP4K5,6%
same,%Inh,MAPKAPK2,5%
same,%Inh,MAPKAPK5,0%
same,%Inh,MARK1,13%
same,%Inh,MARK2,0%
same,%Inh,MARK3,5%
same,%Inh,MARK4,4%
same,%Inh,MAST1,45%
same,%Inh,MEK1,17%
same,%Inh,MEK2,23%
same,%Inh,MEK3,19%
same,%Inh,MEK4,11%
same,%Inh,MEK5,76%
same,%Inh,MEK6,17%
same,%Inh,MELK,0%
Cl.Cn1ccc(-c2cccc(Nc3ccnc4cc(-c5nccs5)ccc34)c2)n1 [GW525701],%Inh,MAP3K3,0%
same,%Inh,MAP3K4,10%
same,%Inh,MAP4K2,14%
same,%Inh,MAP4K3,0%
same,%Inh,MAP4K4,20%
same,%Inh,MAP4K5,0%
same,%Inh,MAPKAPK2,21%
same,%Inh,MAPKAPK5,0%
same,%Inh,MARK1,28%
same,%Inh,MARK2,100%
same,%Inh,MARK3,0%
same,%Inh,MARK4,0%
same,%Inh,MAST1,12%
same,%Inh,MEK1,0%
same,%Inh,MEK2,0%
same,%Inh,MEK3,0%
same,%Inh,MEK4,8%
same,%Inh,MEK5,86%
same,%Inh,MEK6,0%
same,%Inh,MELK,0%
